Screening results: PubChem, National Center for Advancing Translational Sciences (NCATS)
An excerpt weighted towards active compounds, which were near 18% of everything screened.
TGFb inhibitor – TGF-b pathway inhibition; AID 588855; HepG2 CAGA-GFP TGF-b/SMAD3 reporter, GFP fluorescence, 18 h; TGF-beta stimulated, 500 pg/mL final; actives 1.2% (n = 410,000); Potency, µM (highest dose often 46.1 µM), inactives show at the top dose activity, negative = inhibition, hits mostly inhibitors; also: potency is read from the fitted curve at half-maximal effect; % is scaled to controls: 0 for no effect and ±100 for the full control effect; nearly all actives have a fitted effect of over 65% in size
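Inhibition was scored as loss of TGF-beta-induced (500 pg/mL final, 18 hours, 37 degrees C) GFP in HEPG2 cells carrying a CAGA-GFP reporter, in DMEM with 1% FBS. Well GFP was summed per cell; Activity was normalised to unstimulated and stimulated DMSO wells, then concentration-response fitting.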
IL1B secr inh – blocks inflammasome-driven IL-1 beta release | THP-1 LPS/ATP IL-1B secretion, AlphaLISA, 16 h; stronger effect = lower value | activity change, % at 57.5 µM | actives 4.7% (n = 360,000); in the data active = activity change below about -50%; inconclusive = mostly about -30% to -49%; also: % is scaled to controls: 0 for no effect and ±100 for the full control effect
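Secreted IL-1B measured by AlphaLISA bead assay after 16 h compound exposure of THP-1 cells; compounds (final up to 57.5 uM) added 1 h before LPS (250 ng/mL) and ATP (1.25 mM) stimulation; lower signal means less secretion.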
DT40 TDP1 CPT – DT40-hTDP1 cell growth loss with CPT; chicken DT40 Tdp1-/-;hTDP1 cells + 20 nM CPT, ATP luminescence, 48 h; Potency, µM (top dose mostly 46.2 µM), for the others: at the top dose activity change, negative = growth inhibition, most hits filed as inhibitors; actives 12% (n = 420,000); AID 686979; also: potency is read from the fitted curve at half-maximal effect; % is scaled to controls: 0 for no effect and ±100 for the full control effect; nearly all actives have a fitted effect of over 55% in size
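Chicken DT40 Tdp1-/- cells stably complemented with human TDP1 were seeded at 400 cells/well in medium containing 20 nM camptothecin, exposed to pin-transferred compounds, and grown at 37 °C for at least 48 hr. Viability was read as ATP luminescence.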
HepG2 tox – kills HepG2 cells in TGF-b inhibitor counter-screen | HepG2 CAGA-GFP viability, ATP luminescence, 18 h | Potency, µM (doses to about 46.1 µM), for the others: at the top dose activity change, negative = cytotoxicity, hits mostly cytotoxic | actives 0.76% (n = 410,000) | AID 588856; also: potency is read from the fitted curve at half-maximal effect
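HepG2 CAGA-GFP cells (1000/well, DMEM with 1% FBS) received compound, then TGF-beta at 500 pg/mL final, and were incubated 18 hours at 37 degrees C. Viability was read by CellTiter-Glo luminescence. Media-only wells were set as complete cell-killing and DMSO as no toxicity.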
TDP1 block – blocks human tyrosyl-DNA phosphodiesterase 1. Q9NUW8. actives 0.28% (n = 350,000). recombinant TDP1, AlphaScreen DNA substrate cleavage. Potency, µM (titrated, usually from 130 µM), inactives show top-dose activity change, negative = inhibition, actives largely listed as inhibitors. AID 485290; also: potency is read from the fitted curve at half-maximal effect; % is scaled to controls: 0 for no effect and ±100 for the full control effect; nearly all actives have a fitted effect of over 40% in size
Target sequence (Q9NUW8 whole entry, looked up): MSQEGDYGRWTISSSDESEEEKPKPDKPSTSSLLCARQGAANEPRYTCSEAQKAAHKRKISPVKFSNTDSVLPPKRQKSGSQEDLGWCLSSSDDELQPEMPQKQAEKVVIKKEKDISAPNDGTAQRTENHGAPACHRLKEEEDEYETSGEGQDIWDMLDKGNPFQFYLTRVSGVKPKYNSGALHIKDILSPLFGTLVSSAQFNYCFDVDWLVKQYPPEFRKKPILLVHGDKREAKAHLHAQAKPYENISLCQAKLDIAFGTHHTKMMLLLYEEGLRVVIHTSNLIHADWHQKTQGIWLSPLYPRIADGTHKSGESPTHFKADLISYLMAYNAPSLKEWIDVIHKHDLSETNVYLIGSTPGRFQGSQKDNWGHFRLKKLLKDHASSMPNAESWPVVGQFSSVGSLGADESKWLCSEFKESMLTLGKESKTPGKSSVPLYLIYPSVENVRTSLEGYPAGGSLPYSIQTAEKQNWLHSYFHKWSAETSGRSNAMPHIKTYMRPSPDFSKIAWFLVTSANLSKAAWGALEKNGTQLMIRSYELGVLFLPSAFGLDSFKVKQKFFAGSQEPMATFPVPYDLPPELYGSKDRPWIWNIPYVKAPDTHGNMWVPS
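AlphaScreen read-out: signal falls as enzyme removes the 3' tyrosine-FITC from a 5'-biotinylated DNA oligo (15 nM, 5 min, RT). Enzyme was E. coli-made recombinant Tdp1 at 1 nM, exposed to compound for 15 min beforehand; beads 10 ug/ml, 10 min.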
DT40 TDP1 no CPT – qHTS for Inhibitors of human tyrosyl-DNA phosphodiesterase 1 (TDP1): qHTS in cells in absence of CPT; actives 15% (n = 420,000); Potency, µM (series often up to 46.2 µM), for inactives: at the top dose activity change, negative = growth inhibition, actives largely listed as inhibitors; DT40 Tdp1-/- hTDP1 cells, no CPT, ATP luminescence, 48 h; also: potency is read from the fitted curve at half-maximal effect; % is scaled to controls: 0 for no effect and ±100 for the full control effect; nearly all actives have a fitted effect of over 55% in size
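Camptothecin absent (DMSO only). Human TDP1-complemented DT40 knockout cells, 400 cells/well, 37 °C for minimum 48 hr; ATP measured via CellTiter-Glo, 30 min dark incubation, luminescence.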
* = called active by the depositor; [ ] = dose if it differs, or a comment. Unless noted, calls follow the shape of the dose curve; as a rule, active = well fitted curve in the direction sought with a large enough effect; inconclusive = small, poorly fitted or top-dose-only effect, or another doubt; inactive = no such curve, though single readings can be large; an effect the other way counts as inactive or inconclusive.

For COc1ccc(C2CC(c3ccccc3OC(C)=O)=NN2C(=O)/C=C/c2ccccc2)cc1 (stereo not given) the results were TGFb inhibitor -12%, IL1B secr inh -22, DT40 TDP1 CPT 21µM*, HepG2 tox -7%, TDP1 block 0% and DT40 TDP1 no CPT 16µM*.
Screening Cc1ccc(C)[n+](CC(=O)N2CCCCC2)c1 returned TGFb inhibitor 0%, IL1B secr inh -4, DT40 TDP1 CPT 3%, HepG2 tox -6%, TDP1 block -1% and DT40 TDP1 no CPT -3%.
For COc1ccc2cc(-c3[nH]ncc3CN3CCCN(c4ccccc4)CC3)ccc2c1 the results were TGFb inhibitor inconclusive, IL1B secr inh inconclusive, DT40 TDP1 CPT 23µM*, HepG2 tox -107%, TDP1 block 8% and DT40 TDP1 no CPT inconclusive.
Screening CCN(c1ccccc1)S(=O)(=O)c1cccc(C(=O)NCC2(N(C)C)CCCCC2)c1 returned TGFb inhibitor 0%, IL1B secr inh -13, DT40 TDP1 CPT -14%, HepG2 tox -29%, TDP1 block 0% and DT40 TDP1 no CPT inconclusive.
For Cc1ccccc1Cn1c(C)nc2ccccc21 the results were TGFb inhibitor -11%, IL1B secr inh -5, DT40 TDP1 CPT inconclusive, HepG2 tox -5% and DT40 TDP1 no CPT 5.8µM*.
Screening O=C(Nc1cccc(S(=O)(=O)C(F)F)c1)c1ccc(S(=O)(=O)N2CCCCC2)cc1 returned TGFb inhibitor -26%, IL1B secr inh -62*, DT40 TDP1 CPT inconclusive, HepG2 tox -30%, TDP1 block -11% and DT40 TDP1 no CPT inconclusive.
COc1cccc(NC(=O)/C(C#N)=C\c2cn(Cc3ccc(Cl)cc3)c3ccccc23)c1 was read as TGFb inhibitor 11µM*, DT40 TDP1 CPT inconclusive, HepG2 tox -11%, TDP1 block 0%[12.3 µM] and DT40 TDP1 no CPT inconclusive.
Screening CC1=NN(C(N)=S)C(=O)C1N=Nc1ccc(C)c(Br)c1 (stereo not given) returned TGFb inhibitor -27%, IL1B secr inh 12, DT40 TDP1 CPT 13µM*, HepG2 tox -32% and DT40 TDP1 no CPT 16µM*.
COc1ccc(CN(Cc2ccccc2)C(C)=O)cc1COc1ccc(NC(C)=O)cc1 was read as DT40 TDP1 CPT inconclusive, TDP1 block 0% and DT40 TDP1 no CPT 11µM*.
`O=C(NCC1COc2ccccc2O1)c1c[nH]c2ccc(S(=O)(=O)N3CCOCC3)cc2c1=O` (stereo not given) gave TGFb inhibitor -12%, IL1B secr inh -4, DT40 TDP1 CPT 12µM*, HepG2 tox 8%, TDP1 block 5% and DT40 TDP1 no CPT 13µM*.
`CC(C)c1ccc(/C=c2\sc3n(c2=O)C(N)=C(C#N)C(c2ccc(C(C)C)cc2)C=3C(N)=O)cc1` (stereo not given) gave TGFb inhibitor -13%, IL1B secr inh 30, DT40 TDP1 CPT 5.8µM*, HepG2 tox -8% and DT40 TDP1 no CPT 7.3µM*.
CCOc1ccccc1OCC(=O)Nc1ccc(N2CCOCC2)cc1N1CCOCC1 was read as TGFb inhibitor inconclusive, IL1B secr inh -8, DT40 TDP1 CPT -13%, HepG2 tox 1%, TDP1 block -4% and DT40 TDP1 no CPT -17%.
`CC(C)(C)n1ncc2c(=O)n(Cc3c(F)ccc(F)c3Cl)cnc21` gave TGFb inhibitor 4% and HepG2 tox -33%.
Screening Cc1ccc(Nc2c([N+](=O)[O-])ccc3nonc23)c(C)c1 returned TGFb inhibitor 0%, IL1B secr inh 3, DT40 TDP1 CPT 22%, HepG2 tox -7% and DT40 TDP1 no CPT 0%.
For Cc1coc2cc3oc(=O)c(CCC(=O)NC4CC4)c(C)c3cc12 the results were TGFb inhibitor -5%, IL1B secr inh -14, DT40 TDP1 CPT 16µM*, HepG2 tox -20% and DT40 TDP1 no CPT 13µM*.
Screening COc1cc(C(=O)N=c2sccn2C)c([N+](=O)[O-])cc1OC returned TGFb inhibitor 0%, IL1B secr inh -4, DT40 TDP1 CPT -10%, HepG2 tox 3%, TDP1 block 8% and DT40 TDP1 no CPT 6%.
O=C(N/N=C\c1ccc(CNS(=O)(=O)c2ccccc2)o1)C(=O)Nc1ccc(F)cc1 was read as TGFb inhibitor 0%, IL1B secr inh 32, DT40 TDP1 CPT inconclusive, HepG2 tox -18%, TDP1 block -2% and DT40 TDP1 no CPT inconclusive.
For CC(C)Cc1ccc(S(=O)(=O)NCC2CCCO2)cc1 (stereo not given) the results were TGFb inhibitor -11%, IL1B secr inh 27, DT40 TDP1 CPT inconclusive, HepG2 tox -17%, TDP1 block 4% and DT40 TDP1 no CPT inconclusive.
COc1ccc(/C=N\NC(=O)C2C(=O)NCC2c2ccccc2)cc1O (stereo not given) was read as TGFb inhibitor -13%, IL1B secr inh 0, DT40 TDP1 CPT 7.3µM*, HepG2 tox -4%, TDP1 block 2% and DT40 TDP1 no CPT 16µM*.
CN/N=C(\Cc1nc2ccccc2[nH]1)c1ccc([N+](=O)[O-])cc1 was read as TGFb inhibitor -28%, IL1B secr inh inconclusive, DT40 TDP1 CPT inconclusive, HepG2 tox -21%, TDP1 block 8% and DT40 TDP1 no CPT inconclusive.
For CC(C)=CC1C(C(=O)Nc2ccc(S(=O)(=O)N3CCOCC3)cc2)C1(C)C (stereo not given) the results were TGFb inhibitor -17%, IL1B secr inh -64*, DT40 TDP1 CPT inconclusive, HepG2 tox -12% and DT40 TDP1 no CPT inconclusive.
